HepG2 tox-1: kills HepG2 cells in TGF-b inhibitor counter-screen | HepG2 CAGA-GFP viability, ATP luminescence, 18 h | Potency, µM (highest dose often 46.1 µM), actives largely listed as cytotoxic | actives 0.76% (n = 410,000) | AID 588856
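HepG2 CAGA-GFP cells (1000/well, DMEM with 1% FBS) received compound, then TGF-beta at 500 pg/mL final, and were incubated 18 hours at 37 degrees C. Viability was read by CellTiter-Glo luminescence. Media-only wells were set as complete cell-killing and DMSO as no toxicity.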
TGFb SMAD3 inh: TGF-b pathway inhibition; HepG2 CAGA-GFP TGF-b/SMAD3 reporter, GFP fluorescence, 18 h; TGF-beta stimulated, 500 pg/mL final; Potency, µM (highest dose often 46.1 µM), usual class: inhibitors; actives 1.2% (n = 410,000); AID 588855; further: nearly all actives have a fitted effect of over 65% in size
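Cell-based qHTS in HEPG2 carrying a CAGA-GFP Smad reporter; compounds added before 500 pg/mL final TGF-beta, 18 h incubation at 37 degrees C, GFP fluorescence quantified per cell by imaging cytometry.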
HT1080 IDH1KD tx: HT-1080 IDH1 knockdown cell toxicity (counter line); Potency, µM (top dose mostly 46.1 µM), actives largely listed as cytotoxic; HT-1080 IDH1 knockdown viability, ATP luminescence, 48 h; actives 2% (n = 360,000)
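After a 2 h attachment period, IDH1KD HT-1080 cells took pin-transferred compound for 48 h at 37 °C; ATP-based luminescence after 10 min room-temperature reagent incubation reported viability.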
IL-1B inflam inh: blocks inflammasome-driven IL-1 beta release | THP-1 LPS/ATP IL-1B secretion, AlphaLISA, 16 h; stronger effect = lower value | activity change, % at 57.5 µM | actives 4.7% (n = 360,000) | AID 743279; in the data active means activity change below about -50%; inconclusive means mostly about -30% to -49%
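THP-1 cells pretreated 1 hr with compounds (up to 57.5 uM final), then stimulated with LPS (250 ng/mL final) plus ATP (1.25 mM final); secreted IL-1B measured by AlphaLISA after 16 hr, decreased signal indicating inhibition.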
Giardia kill: kills Giardia lamblia. Giardia lamblia trophozoite viability. activity change, % at 7.66 µM, hits read low. actives 0.15% (n = 340,000). AID 540267; in the data active means activity change below about -80%; inconclusive means between about -30% and that limit;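 further: parasites exposed to compound for two days anaerobically before the ATP read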
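Each well holds 100 Giardia trophozoites and compound. After two days (48 hrs) at 37 deg C in anaerobic conditions, ATP is quantified by luminescence.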
HT1080NT lethal: kills 2HG-producing HT-1080-NT fibrosarcoma cells; HT-1080-NT fibrosarcoma viability, CellTiter-Glo ATP luminescence, 48 h; Potency, µM (titrated, usually from 46.1 µM), actives largely listed as cytotoxic; actives 1.6% (n = 360,000); AID 686970;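 further: NT is the 2HG producing partner of a matched IDH1 knockdown line; nearly all actives have a fitted effect of over 55% in size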
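HT-1080-NT; 750 cells/well; 5% FBS RPMI; 48 h compound, 37 degrees C; CellTiter-Glo luminescence; curve fitting and curve-class assignment.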
TGFb CAGA inh: confirmation of TGF-b signaling inhibitors in HepG2 reporter cells; AID 720534; HepG2 CAGA-GFP TGF-b reporter, GFP fluorescence, 18 h; cells stimulated with TGF-beta, 500 pg/mL; shares compounds with TGFb SMAD3 inh; Potency, µM (doses to about 46.1 µM), actives largely listed as inhibitors; actives 63% (n = 1,600); further: nearly all actives have a fitted effect of over 65% in size
HepG2 tox-2: toxic to HepG2 cells in TGF-b counterscreen. shares compounds with TGFb SMAD3 inh. HepG2 CAGA-GFP viability, ATP luminescence, 18 h; cells stimulated with TGF-beta, 500 pg/mL. Potency, µM (series often up to 46.1 µM), most hits filed as inhibitors. actives 27% (n = 1,600). AID 720535; further: nearly all actives have a fitted effect of over 70% in size
CCL64 TGFb inh: TGF-b inhibition, CCL64 orthogonal assay | shares compounds with TGFb SMAD3 inh | CCL64 CAGA-GFP reporter, TGF-b stimulated, GFP fluorescence, 18 h | Potency, µM (titrated, usually from 46.1 µM), most hits filed as inhibitors | actives 41% (n = 1,600) | AID 720536; further: nearly all actives have a fitted effect of over 65% in size
TGFb COP inh: validation of TGF-b inhibitors in HepG2 COP promoter reporter; shares compounds with TGFb SMAD3 inh; HepG2 COP-GFP TGF-b reporter, GFP fluorescence, 18 h; cells stimulated by added recombinant TGF-beta; Potency, µM (top dose mostly 46.1 µM), actives largely listed as inhibitors; actives 3% (n = 1,600); further: nearly all actives have a fitted effect of over 70% in size
Each line names hits and unclear results; the compound was inactive in the other large screens (follow-up assays come after a bar, where shown). This is a sample that favours compounds with a hit; in the whole collection about 6.5% have one here. Unless noted, the call rests on the fitted dose curve; in most records, active means well fitted curve in the direction sought with a large enough effect; inconclusive means small, poorly fitted or top-dose-only effect, or another doubt; inactive means no such curve, though single readings can be large; an effect the other way counts as inactive or inconclusive.

CN(C)C(Cc1ccccc1)C(=O)c1ccccc1 (centres undefined)	none
CS(=O)(=O)Nc1ccccc1C(=O)Nc1cc(Cl)cc(Cl)c1	TGFb SMAD3 inh 7.1µM, HT1080 IDH1KD tx 11µM, IL-1B inflam inh -56, HT1080NT lethal inconclusive | TGFb CAGA inh 7.3µM | HepG2 tox-2 inconclusive | CCL64 TGFb inh 8.2µM | TGFb COP inh inactive
O=S(=O)(c1ccc(Cl)cc1)N1CN2CCN(C2)C1	none
NC1=C(Br)C(=O)c2ccccc2C1=O	HepG2 tox-1 5.6µM, TGFb SMAD3 inh 5.6µM, HT1080 IDH1KD tx 21µM, Giardia kill inconclusive, HT1080NT lethal 26µM | TGFb CAGA inh 5.2µM | HepG2 tox-2 8.2µM | CCL64 TGFb inh 9.2µM | TGFb COP inh inconclusive
CC1=CC(C)CC(C)OC(=O)CC(c2ccc(O)cc2)NC(=O)C(Cc2c(Br)[nH]c3ccccc23)N(C)C(=O)C(C)NC(=O)C(C)C1 (centres undefined)	TGFb SMAD3 inh 16µM, HT1080 IDH1KD tx 0.052µM, HT1080NT lethal 1.3µM | TGFb CAGA inh inconclusive | HepG2 tox-2 inconclusive | CCL64 TGFb inh 0.26µM | TGFb COP inh inactive
COc1ccc(C(c2nnnn2-c2ccc(OC)cc2)N2CCC(n3c(=O)[nH]c4ccccc43)CC2)cc1 (centres undefined)	TGFb SMAD3 inh 11µM, HT1080 IDH1KD tx inconclusive, IL-1B inflam inh inconclusive, HT1080NT lethal inconclusive (no result: Giardia kill) | TGFb CAGA inh 16µM | HepG2 tox-2 inactive | CCL64 TGFb inh 13µM | TGFb COP inh inactive
Cc1ccc2nc(-c3ccncc3)cc(C(=O)N3CCC4(CC3)OCCO4)c2c1	TGFb SMAD3 inh inconclusive, Giardia kill inconclusive
CSCCC(c1nnnn1C1CCCCC1)N1CCC(n2c(=O)[nH]c3ccccc32)CC1 (centres undefined)	TGFb SMAD3 inh 14µM, HT1080 IDH1KD tx inconclusive, HT1080NT lethal inconclusive (no result: Giardia kill) | TGFb CAGA inh 26µM | HepG2 tox-2 inactive | CCL64 TGFb inh inactive | TGFb COP inh inactive
CN(C)N=O	Giardia kill inconclusive
CC[C@@]1(O)C(=O)OCc2c1cc1n(c2=O)Cc2cc3c(N)cccc3nc2-1	TGFb SMAD3 inh 0.56µM, HT1080 IDH1KD tx 1.3µM, IL-1B inflam inh -112, HT1080NT lethal 2.1µM | TGFb CAGA inh 1.2µM | HepG2 tox-2 0.41µM | CCL64 TGFb inh inactive | TGFb COP inh inactive
CCOC(=O)c1ccc(NC(=O)N2CC3CC(C2)c2cccc(=O)n2C3)cc1 (centres undefined)	none
